# According to the supplement of paper PMC6555819:
# Tests used:
# Experiment in all cases: PBM binding z-score (relative to random genomic background probes); higher = stronger binding; sequences stand for … in GC…GCGATTGACAGCGTAGAATGAAGG
# [1] = test system: FXR:RXRa (NR concentration 270 nM, RXRa partner concentration 90 nM)
# How it was run: (§1)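 Binding z-scores were set against random background probes. The data came from custom Agilent 4×180K protein-binding microarrays carrying double-stranded probes with 34-nt variable regions, incubated 1 h with ligand-free nuclear receptor dimers. Partner-specific antibodies detected binding, and scanned fluorescence was regression-normalized.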
# [2] = test system: LXRa:RXRa (NR concentration 270 nM, RXRa partner concentration 90 nM)
# How it was run: as §1
# [3] = test system: LXRa homodimer (NR concentration 270 nM)
# How it was run: as §1
# [4] = test system: LXRb:RXRa (NR concentration 270 nM, RXRa partner concentration 90 nM)
# How it was run: as §1
# [5] = test system: LXRb homodimer (NR concentration 270 nM)
# How it was run: as §1
# [6] = test system: PPARa:RXRa (NR concentration 270 nM, RXRa partner concentration 90 nM)
# How it was run: as §1
# [7] = test system: PPARg:RXRa (NR concentration 180 nM, RXRa partner concentration 90 nM)
# How it was run: as §1
# [8] = test system: PPARg:RXRa 270nM:90nM, anti-RXR (NR concentration 270 nM, RXRa partner concentration 90 nM)
# How it was run: as §1
# [9] = test system: PPARg:RXRa 30nM:10nM, anti-RXR (NR concentration 30 nM, RXRa partner concentration 10 nM)
# How it was run: as §1
# [10] = test system: PPARg:RXRa 90nM:30nM, anti-RXR (NR concentration 90 nM, RXRa partner concentration 30 nM)
# How it was run: as §1
# [11] = test system: PPARg:RXRa DBDmut IVT, anti-RXR (DBD mutation: RXRa K156A/R161A, NR concentration 270 nM, RXRa partner concentration 90 nM)
# How it was run: as §1
# [12] = test system: PPARg:RXRa IVT, anti-PPARg (NR concentration 270 nM, RXRa partner concentration 90 nM)
# How it was run: as §1
# [13] = test system: PPARg DBDmut:RXRa IVT, anti-PPARg (DBD mutation: PPARg1 K132A/R137A, NR concentration 270 nM, RXRa partner concentration 90 nM)
# How it was run: as §1
# [14] = test system: PPARg DBDmut IVT, anti-PPARg (DBD mutation: PPARg1 K132A/R137A, NR concentration 270 nM)
# How it was run: as §1
# [15] = test system: PPARg homodimer (NR concentration 180 nM)
# How it was run: as §1
# [16] = test system: PXR:RXRa (NR concentration 270 nM, RXRa partner concentration 90 nM)
# How it was run: as §1
# [17] = test system: PXR homodimer (NR concentration 270 nM)
# How it was run: as §1
# [18] = test system: RARa:RXR (NR concentration 270 nM, RXRa partner concentration 90 nM)
# How it was run: as §1
# [19] = test system: RARa homodimer (NR concentration 270 nM)
# How it was run: as §1
# [20] = test system: RARb:RXRa (NR concentration 270 nM, RXRa partner concentration 90 nM)
# How it was run: as §1
Sequence,PBM binding z-score [1],PBM binding z-score [2],PBM binding z-score [3],PBM binding z-score [4],PBM binding z-score [5],PBM binding z-score [6],PBM binding z-score [7],PBM binding z-score [8],PBM binding z-score [9],PBM binding z-score [10],PBM binding z-score [11],PBM binding z-score [12],PBM binding z-score [13],PBM binding z-score [14],PBM binding z-score [15],PBM binding z-score [16],PBM binding z-score [17],PBM binding z-score [18],PBM binding z-score [19],PBM binding z-score [20]
TAGCCTAGGTCATTGGGCCAGTATAGTACGCATC,4.22,3.49,0.558,2.36,0.375,3.82,3.56,3.65,0.801,2.75,2.86,3.89,0.41,0.0888,0.963,1.58,-0.104,2.17,-0.237,3.59
ATCGAAAGGTCGACGAGGAGAGTATACACCGTTT,3.22,3.26,-0.0644,2.71,0.517,4.05,2.55,2.76,1.4,1.8,0.291,1.39,1.26,0.739,1.33,2.4,0.432,3.03,0.544,3.66
GATACACGGTCAAGGCCAGAGTACGCGTATTGAT,0.0472,0.275,-0.18,-0.406,-0.667,-0.0579,0.695,-0.00524,-0.0944,-0.0776,0.208,0.594,-0.0876,-0.79,-0.507,0.00631,-0.314,-0.159,-0.63,2.67
CCTACTGGGCCATTCAGAGGACATTGATCATATG,-0.067,-0.34,0.339,-0.405,-0.12,0.0535,0.784,0.44,-0.132,-0.17,4.5,3.41,0.559,-0.35,-0.295,-0.327,0.096,-0.457,-0.467,
TTACCAAGGTGAAAGGTCGGTGATGCACGCCTTG,2.27,1.8,-0.377,1.34,-0.609,4.27,7.36,6.88,6.6,7.95,2.41,4.51,1.85,0.075,1.26,2.17,-0.356,3.77,-0.0129,2.65
GCTGCTAGGTCAACTGAAGGTCAGCTAAAGCTCG,5.14,4.92,4.01,3.69,0.218,4.26,3.73,4.61,1.03,3.19,5,4.47,-0.0557,-1.06,5.87,4.62,0.437,6.6,2.11,4.98
GCTGCTAGGTCAACTGAGGGTCAGCTAAAGCTCG,5.12,4.47,1.48,3.45,0.289,4.35,3.55,4.15,0.901,2.72,4.93,4.17,-0.389,-0.635,4.56,4.5,-0.492,5.93,0.262,4.83
CGTCTAAGGTCAGCAGGTCAGTGAAAGCGACGTG,6.71,4.48,0.785,3.61,0.0498,5.3,4.86,5.46,1.6,4.03,3.72,3.7,0.756,0.144,5.12,4.16,0.612,5.94,2.05,
CAAACTAGGTCACGAAAGGTCAAAGCCGAATGAC,7.72,8.31,8.03,7.21,2.38,6.89,10.6,8.43,7.38,8.99,8.59,8.71,2.62,1.68,7.54,6.89,3.03,7.57,4.36,5.74
TATTGTAGATCAAAGGTTAAGAAAGCCGAAGCCT,1.52,2.61,0.529,2.07,0.724,4.99,8.15,8.41,7.59,9.21,1.27,4.2,1.1,1.23,1.87,2.16,0.399,3.1,0.703,2.07
CAAACCAGGTCACGAAAGGTCAAAGTCGAATGAC,7.94,8.2,8.63,7.45,3.02,6.66,9.2,7.84,5.15,7.6,6.74,7.37,0.599,1.79,6.46,7.33,5.57,8.04,4.58,5.74
CCTTACGGGTCCCTGACAGGTTATAGCATTTGGA,-0.274,-0.086,0.128,-0.0575,-0.647,0.0699,0.112,-0.345,-0.32,-0.402,-0.486,-0.544,-1.04,-1.23,0.149,-0.106,-0.274,-0.0622,0.466,0.205
GATACAGGGTCAACTAGAGGCCAGAGTATGGAAA,7.52,5.21,0.703,4.77,0.877,6.2,6.7,5.69,2.72,4.61,2.63,3.97,1.7,0.682,3.88,4.77,0.995,6.02,0.807,4.8
AGTAGCAGGCCAAGGGTCACTCAAGATTAGTCCG,2.36,2.53,0.22,2.8,-0.43,4.63,7.54,7.15,6.3,7.51,0.462,3.88,-0.464,-0.976,1.7,3.19,-0.0466,4.3,0.186,3.65
TAGCCTAGCTCATTCAGGGGCCAGTATAGAAAGC,-0.836,-1,-1.16,-0.368,-0.132,-1.13,-0.0519,-0.988,-0.46,-0.823,-0.101,-0.269,-0.969,-0.592,-1.77,-0.527,-0.788,-0.603,-1.25,-0.199
CGTGCAAGGTCAGAGAGGTCAGTGAATGCCGAGT,6.42,5.22,3.35,4.61,0.199,5.16,3.9,4.62,1.19,3.09,2.79,3.68,0.231,-0.338,2.85,6.05,11.2,5.42,0.698,
ATTTGTAGGTTATCGGGTCATTCAGTTTGCGCAT,3.62,4.05,3.03,3.67,2.31,4.47,6.03,5.66,2.93,5.14,6.74,6.84,2.14,2.88,3.32,4.01,6.61,3.9,2.71,
TTACCAAGGTGACCTGAGGTCGTTGATCCAACTC,3.01,5.21,3.22,3.72,-0.159,3.47,1.7,2.13,0.705,1.34,1.69,2.92,0.109,-0.145,1.47,5.57,1.38,3.89,-0.101,2.5
TCTCGGATGACACGAAAGGTCAGAGCTCGACATC,2.84,3.68,2.02,3.4,0.368,3.8,1.38,2.75,2.83,2.72,1.88,1.33,0.619,1.03,3.4,3.7,0.17,4.37,1.07,3.68
GATACAGGGTCAATGCCAGAGTACGCGTATTGAT,6.02,3.64,-0.0445,3.44,-0.0572,5.2,4.79,4.33,1.52,2.95,2.46,3.45,0.722,0.999,1.86,2.96,0.00137,3.59,0.532,4.19
CGTCAAAGTTCAACTAAGTTAACGTAAAGCACGC,7.25,5.95,4.61,4.33,2.56,4.99,5.09,5.05,2.33,4,0.764,1.89,1.94,1.78,2.97,6.14,5.97,4.09,2.57,
CGAACTAGGTGATTGACAGGACAGTGAATAGTAA,0.0682,-0.0591,0.0308,-0.196,-0.394,1.81,2.2,1.57,0.548,1.06,6.28,5.92,0.852,0.609,0.553,-0.082,0.228,0.0788,0.46,0.167
TAGCCTAGGTCAAGCGGGCCAGTATAGTGTCGGC,4.12,3.15,0.0899,1.78,-0.385,3.62,2.12,2.59,0.103,1.32,2.36,2.99,-0.422,-0.858,0.96,1.38,-0.618,2.42,-0.521,4.04
CCGACTGGGGCAACGGTTACCATACTCAGTACGA,-0.245,-0.501,-0.164,-0.317,-1.33,1.25,3.08,4.07,2.04,3.93,3.8,3.87,-0.196,-0.486,0.34,-0.591,-0.155,-0.576,-0.579,0.784
CCCCGGAGGACAGAAGGTCAGAGCTGTCCGCTTT,0.952,1.41,0.417,1.09,-0.645,1.87,-0.0611,0.529,-0.911,0.0217,-0.634,-0.0521,-2.12,-1.93,1.56,1.25,-0.156,1.87,0.0931,
CGAACTAAGTCATCCAGGACAGTGAATACATTGA,0.0178,-0.0444,0.135,-0.252,-0.311,0.0393,0.532,0.277,0.283,0.237,1.12,0.862,0.763,1.05,0.291,-0.153,-0.248,0.371,0.476,
CCTGCTAGGTCAATGGTCAGCTCAAGCAGCTCGC,3.28,2.16,-0.232,1.42,0.134,3.19,4.54,5.03,2.8,5.14,4.38,4.13,2.6,-0.398,1.12,0.974,-0.482,1.88,-0.428,3.79
TTACCGAGGTGAAAGGTCGTTGATGCACGCCTTG,3.99,3.64,0.332,3.53,-0.52,5.85,9.29,8.26,7.84,9.2,3.24,5.19,0.609,0.681,2.03,4.58,0.0493,6.71,-0.0852,3.11
ATATGCAGGTTATCGGGTCATTCAGTTTGCGCAT,3.37,3.44,1.57,3.03,0.832,4.13,4.45,4.25,1.56,3.42,4.84,5.2,2.48,0.956,2.06,3.99,7.38,4.1,0.986,2.51
CGTCCAAGGTCATAGGAGGTCATTGAAGACAGAT,7.83,7.82,7.86,6.99,1.61,5.94,5.65,5.98,2.75,4.71,3.6,4.68,0.258,0.325,4.58,7.17,10,6.52,2.32,5.47
